# Screening results deposited in PubChem by Broad Institute.
# The full list was thinned out, with hits kept by preference.
# CD40 NFkB inh: inhibitors of CD40-induced NF-kB signaling, primary screen, BL2 cells, luciferase reporter, single point. CD40L-induced, 4 h. inhibition, % at 10 µM. hit rate 0.94% among 83,000. AID 1053188, 2014;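 active means mean inhibition of at least 50% with a set share of replicates also reaching that level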;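 further: 0% = neutral control wells and 100% = IKK inhibitor VII at 50 µM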
# Active calls of the source: *; + = active, no number; [ ] = remark or other dose.
SMILES,CD40 NFkB inh
Cc1ccccc1OCC(=O)Nc1ccc2c(c1)C(=O)c1ccccc1C2=O,-9
O=C(C1CC1)N1C[C@H]2[C@@H](c3ccccc31)[C@H](CO)N2Cc1ccccc1Cl,6
N#C[C@H]1[C@H](c2ccccc2-c2ccccc2)[C@@H](CO)N1C(=O)NC1CCCC1,28[25 µM]
C[C@@H]1CN([C@@H](C)CO)C(=O)c2c(c3ccccc3n2C)-c2ccccc2CO[C@H]1CN(C)Cc1cccc(C(=O)Nc2ccccc2N)c1,60*[25 µM]
c1ccc(-c2noc(-c3ccc4ccccc4c3)n2)nc1,105*
COCC(=O)N1[C@H](C#N)[C@H](c2ccccc2-c2cccc(OC)c2)[C@H]1CO,-12[25 µM]
CCNC1=C(Cl)C(=O)c2ccccc2C1=O,-25
CCOC(=O)N=S(N)(=O)c1ccccc1 (stereo not given),4
CCc1sc(N2[C@@H](C#N)[C@@H](c3ccccc3-c3ccc(F)cc3)[C@@H]2CO)nc1C,-8[25 µM]
O=C(O/N=C(\c1ccccc1)c1ccccn1)c1cccc2ccccc12,3
O=C(c1ccccc1)c1ccc(OCC(O)CNCc2ccc(F)cc2)cc1 (stereo not given),10
CN1c2ccc(-c3cccc(F)c3)cc2[C@H]2[C@H](CCN2C(=O)C2CC2)[C@H]1CO,53*
CC(C)NC(=O)N(C)C[C@H]1Oc2c(cccc2N(C)C)C(=O)N(C)C[C@@H]1C,5
O=C(CNC(=O)C1CCCCC1)OCC(=O)c1ccc(F)cc1,-9
C[C@@H]1CN([C@H](C)CO)C(=O)c2cc(NS(=O)(=O)c3ccc(Cl)cc3)ccc2O[C@@H](C)CCCCO[C@H]1CN(C)S(=O)(=O)c1ccc(F)cc1,7
C[C@H]1CN([C@@H](C)CO)C(=O)c2c(c3ccccc3n2C)-c2ccccc2CO[C@H]1CN(C)Cc1cccc(C(F)(F)F)c1,10[25 µM]
C=C1CC(Cn2cc(Br)c(=O)[nH]c2=O)(c2ccc(-c3ccccc3)cc2)OC1=O (stereo not given),64*
CCCC(=O)O[C@]1(C(=O)COC(C)=O)CC[C@H]2[C@@H]3C[C@H](F)C4=CC(=O)C=C[C@]4(C)[C@@]3(F)[C@@H](O)C[C@@]21C,56*
CCc1cnc(N2[C@@H](C#N)[C@H](c3ccc(C#CCC4CCCC4)cc3)[C@@H]2CO)s1,19[25 µM]
COc1ccc2cc3c(N)nn(C(=O)c4cccc(F)c4)c3nc2c1,-1
Cc1ccc(-c2cnc3c(c2)C(=O)N([C@H](C)CO)C[C@H](C)[C@H](CN(C)C(=O)CN(C)C)O3)cc1,-6[25 µM]
O=C(NCC[C@@H]1CC[C@H](NS(=O)(=O)c2cccc(F)c2)[C@@H](CO)O1)C1CCCC1,-3
CNC[C@H]1Oc2ccc(N(C)C)cc2C(=O)N(C)C[C@H]1C,2
CC(=O)Nc1ccccc1OCC(=O)c1ccc2c(c1)OCO2,-56
O=C(N/N=C1\CCc2ccccc21)c1ccccc1O,25
SMILES,CD40 NFkB inh
Nc1c(C(=O)N2CCCC2)sc2nc3c(cc12)CCCCCC3,-97
COCC(=O)Nc1ccc2c(c1)[C@H]1C[C@H](CC(=O)N[C@H](C)c3ccccc3)O[C@@H](CO)[C@H]1O2,0[25 µM]
C[C@H]1CN(C)C(=O)c2cccc([N+](=O)[O-])c2O[C@@H]1CN(C)C(=O)OC(C)(C)C,-4
C[C@@H](NC(=O)[C@@H]1[C@@H](CO)[C@@H]2Cn3c(cccc3=O)[C@H]1N2Cc1ccncc1)c1ccccc1,4[25 µM]
C[C@@H]1CN(C)C(=O)c2cc(N)ccc2O[C@@H]1CN(C)S(C)(=O)=O,-4
CC(C)NC(=O)Nc1ccc2c(c1)CC(=O)N(C)C[C@H](C)[C@H](CN(C)C(=O)OC(C)(C)C)O2,-3
COC(=O)c1cc(-c2ccc(C)o2)nc2ccccc12,-37
COc1ccc(-c2cnc3n2CCCCC3)cc1,2
COc1ccc(NC(=O)N2[C@@H]3CNC[C@H]2C3c2ccc(-c3ccc(C)cc3)cc2)cc1 (stereo not given in full),-20[25 µM]
CN(C)C(=O)c1cccc(-c2ccc([C@@H]3[C@H](CO)N4C(=O)CN(C(=O)C5CCCC5)C[C@@H]34)cc2)c1,9
C[C@H](CO)N1C[C@H](C)[C@H](CN(C)Cc2ccc(-c3ccccc3)cc2)OCc2ccccc2-c2ccccc2C1=O,6
C[C@@H]1CN([C@@H](C)CO)C(=O)c2cc(NC(=O)Nc3ccc4c(c3)OCO4)ccc2O[C@@H](C)CCCCO[C@@H]1CN(C)C(=O)Nc1ccccc1,-10
Cn1ccc2cc3c(cc21)CCN3C(=O)Nc1cccnc1,+[25 µM]
C=C1CC(COc2cc(=O)oc3ccccc23)(c2ccccc2)OC1=O (stereo not given),31
CNC[C@H]1Oc2ccc(N(C)C)cc2C(=O)N(C)C[C@@H]1C,3
C[C@H](CO)N1C[C@H](C)[C@@H](CN(C)Cc2ccc(Cl)c(Cl)c2)OCc2ccccc2-c2c(n(C)c3ccccc23)C1=O,31[25 µM]
CC(C)Cc1ccc(CN2CCCC(NC(=O)CCN3CCCCC3=O)C2)cc1 (stereo not given),3
COCC#Cc1ccc([C@@H]2[C@@H](CO)N3CCCCN(Cc4cccnc4)C[C@@H]23)cc1,-11[25 µM]
CC(=O)N1[C@@H]2CN(S(C)(=O)=O)C[C@H]1C2c1ccccc1 (stereo not given in full),3
COC(=O)c1ccccc1NC(=O)c1noc2c1CCCC2,-15
CCCCCCCn1c2c(c(=N)c3ccccc31)CCC2,84*
Cc1cc(-c2nnc3n2N=C(c2ccc(-c4ccccc4)cc2)CS3)n[nH]1,19
CC1CCN(Cc2nc(Cl)c3c4c(sc3n2)CCC4)CC1,-5
O=C(Nc1cccc2ncccc12)c1cc2ccccc2o1,-10
O=C(CCN1CCC(c2ccccc2)C1)c1ccc2c(c1)OCCO2 (stereo not given),45*
SMILES,CD40 NFkB inh
COc1ccc(C(=O)/C=C/C(=O)N(CC(=O)NC2CCCCC2)Cc2ccc(F)cc2)c(O)c1,38*
Nc1nc2c(F)cccc2s1,0
CC(=O)[C@@]1(O)CC[C@H]2[C@@H]3C[C@H](C)C4=CC(=O)C=C[C@]4(C)[C@@]3(F)[C@@H](O)C[C@@]21C,23
NS(=O)(=O)c1ccc(N=Cc2c(O)[nH]c3ccccc23)cc1,-9[25 µM]
CCN1C(=O)C(CC(=O)Nc2ccc(F)cc2)N(Cc2ccc3c(c2)OCO3)C1=S (stereo not given),-8
CC(=O)Nc1ccc(SC(Sc2ccc(NC(C)=O)cc2)c2ccccc2)cc1,-11
O=c1cc(-c2ccccc2)oc2cc(OCc3ccccc3)cc(O)c12,12
C[C@H](CO)N1C[C@H](C)[C@@H](CN(C)C(=O)Nc2ccccc2C(F)(F)F)OCc2ccccc2-c2c(n(C)c3ccccc23)C1=O,8[25 µM]
COc1ccc2c3c(n(C)c2c1)[C@H](CO)N(CC1CC1)CC31CCN(S(=O)(=O)c2cccs2)CC1,-3[25 µM]
Cc1ccc(C(=O)CCC(=O)Nc2ccc(C)cn2)cc1,9
COc1ccc([C@@H]2C/C=C\C[C@@H](c3ccc(F)cc3)NC(=O)CCC(=O)N2)c(OC)c1,-8[25 µM]
COc1ccc(-c2c[n+](CC(=O)OC3CC(C)CCC3C(C)C)c3n2CCC3)cc1 (stereo not given),79*
COc1ccc(S(=O)(=O)N(C)C[C@@H]2OCCCC[C@H](C)Oc3ccc(NC(=O)Nc4ccc(F)cc4)cc3C(=O)N([C@H](C)CO)C[C@H]2C)cc1,-4
C[C@@H]1C[C@H]2[C@@H]3CCC4=CC(=O)C=C[C@]4(C)[C@@]3(F)[C@@H](O)C[C@]2(C)[C@@]1(O)C(=O)COP(=O)(O)O,51*
COc1ccc2c3c(n(C)c2c1)[C@@H](CO)N(C(=O)Nc1ccc(F)cc1)CC31CCN(C(=O)c2ccc3c(c2)OCO3)CC1,30[25 µM]
COc1cccc(C#Cc2ccc([C@H]3[C@H](C#N)N(C(=O)C4CCCC4)[C@H]3CO)cc2)c1,-35
